Screening data from PubChem BioAssay.
Only some compounds are listed: those with a hit (about 7.3% of all), similar ones and a draw of the others.
VACV mCherry inh = vaccinia inhibition (mCherry reporter). Vaccinia virus mCherry reporter infection, fluorescence. Potency, µM (series often up to 36.5 µM), actives largely listed as inhibitors. 310,000 tested, 0.63% active. AID 720579; calls by dose curve; tested in A549 cells; further: nearly all actives have a fitted effect of over 35% in size
HCV inhibitor = HCV inhibition | Potency, µM (top dose mostly 41.8 µM), hits mostly inhibitors | 340,000 tested, 3.4% active | AID 651820 | Huh7.5.1 HCVcc-Cre infection, luciferase reporter, 44 h; active means well fitted inhibition curve with a large enough effect; inconclusive means small, poorly fitted or top-dose-only effect, or another doubt; inactive means no such curve, though single readings can be large or run the other way
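A cell-based infection assay in which seeded cells (1,000 per well) receive test compound after 4 h, are inoculated with HCVcc-Cre at approximately 0.5 moi, and are incubated 44 h before luminescence detection.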
Vaccinia Venus = vaccinia inhibition (Venus reporter); Vaccinia virus Venus reporter expression, fluorescence; Potency, µM (titrated, usually from 36.5 µM), actives largely listed as inhibitors; 330,000 tested, 0.46% active; AID 720580; calls by dose curve; tested in A549 cells; further: nearly all actives have a fitted effect of over 30% in size
HCMV antiviral = inhibitors of human cytomegalovirus. HFF cells, HCMV-luciferase reporter, 72 h; hits give low values. activity change, negative = inhibition, % at 57.5 µM. 410,000 tested, 4.5% active. AID 1259415; in the data active means activity change below about -60%; inconclusive means no clear call, values can overlap the other calls; inactive means above about -39%
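HFF cells seeded 16 h at 37C, treated with compounds, infected with luciferase-reporter HCMV at MOI 1 PFU/cell; luciferase read at 72 h post infection, normalized to buffer-only and Salinomycin controls.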
FMDV inh = blocks foot and mouth disease virus | FMDV antiviral cell-based qHTS | Potency, µM (titrated, usually from 57.9 µM), hits mostly inhibitors | 410,000 tested, 1.2% active | AID 1159524; calls by dose curve; tested in HEK293T cells; further: read-out not given here; nearly all actives have a fitted effect of over 45% in size
Hits are given with their value; - = inactive; ? = inconclusive; . = not tested or not shown; [ ] = remark or other dose.

SMILES	VACV mCherry inh	HCV inhibitor	Vaccinia Venus	HCMV antiviral	FMDV inh
Cc1ccc(S(=O)(=O)N2CCCCC2)cc1	.	-	.	-	-
COCc1c(C(=O)N2CCC(c3ccccc3)CC2)cnn1-c1nccc(-c2cc(C)sc2C)n1	14.1µM	.	?	.	-
CC1O[C@@H](O[C@@H]2C(O)C[C@H](O[C@@H]3C(O)C[C@@H](OC4CC[C@@]5(C)C6CC[C@]7(C)C(C8=CC(=O)OC8)CC[C@@]7(O)C6CC[C@@H]5C4)OC3C)OC2C)CC(O)[C@H]1O (some centres not stated)	?	.	0.282µM	.	-
CC(C)[C@H](CO)Nc1nc(Nc2ccc(Cl)c(C(=O)O)c2)c2ncn(C(C)C)c2n1	-	-	-	-	-
COC(=O)c1c(NS(=O)(=O)c2cccs2)sc2c1CCCC2	.	-	.	-	-
COc1cc2ccccc2cc1C(=O)Nc1ccc(N2CCN(C)CC2)cc1	.	13µM	.	-	-
C[C@@H]1CN(Cc2ccc3c(c2)CN(Cc2cccn2-c2cccnc2)CCO3)C[C@H](C)O1	-	.	-	.	-
Cc1ccc2nc(NC(=O)C3CCN(S(=O)(=O)c4cc([N+](=O)[O-])ccc4Cl)CC3)sc2c1	?	6.3µM	?	-	?
COc1cc(C2c3cc4c(cc3OC(Nc3ccc(C(=O)O)cc3)C2C)OCO4)cc(OC)c1OC (configuration not stated)	?	-	?	-60	-
O=C(NCc1cccnc1)C1CCN(S(=O)(=O)c2cc([N+](=O)[O-])ccc2Cl)CC1	14µM	-	?	-	?
CSCC[C@H](NC(=O)[C@H](Cc1ccccc1)NC[C@@H](NC[C@@H](N)CS)C(C)C)C(=O)O	-	.	-	.	-
Cc1ccc(S(=O)(=O)N2CCOCC2)cc1NC(=O)Cn1ccsc1=N	.	-	-	-	-
Cc1c(OC(C)C(=O)NCC(O)c2ccccc2)ccc2c3c(c(=O)oc12)CCCC3 (configuration not stated)	.	25.1µM	.	-	-
COC(=O)c1ccccc1-c1ccc(/C=N/Nc2nc(N3CCCC3)nc(N3CCCC3)n2)o1	-	11µM	-	-	22µM
CN(c1ccccc1)S(=O)(=O)c1ccc(Cl)c(C(=O)NCC(c2ccco2)N2CCCC2)c1 (configuration not stated)	?	?	-	-	-
CC(=O)N1c2ccc(S(=O)(=O)N3CCC(C(=O)NCCc4ccc(Cl)cc4)CC3)cc2CC1C (configuration not stated)	-	10µM	-	-	?
COc1cc(CN2CCC(C(=O)NCC(C)(C)CN(C)C)CC2)ccc1OCc1ccccc1	.	?	.	-94	-
COc1cc(/C=C/C(=O)c2c(O)cc(C)oc2=O)cc(OC)c1O	-	-	-	-68	14µM
O=C1CC(c2ccccc2Cl)CC(O)=C1C=Nc1ccccc1 (configuration not stated)	-	-	-	-72.7	-
CCOC(=O)/C=C/c1cccc(OC)c1O	-	.	-	-	-
COC(=O)c1cccc(-n2nnnc2SCC(=O)Nc2cc(C)on2)c1	.	-	-	-91	-
COc1ccc(NC(=O)CN(c2ccc([N+](=O)[O-])cc2)S(=O)(=O)c2ccccc2)cc1	?	?	?	-	-
CCCCNc1ccc2c(c1)OC[C@H](Cc1ccccc1)NS2(=O)=O	.	.	.	-	.
COc1ccccc1NC(=O)c1cc2c([nH]c1=O)CC(C)(C)CC2=O	-	.	-	-	-
O=C(Nc1ccc(Cl)c(S(=O)(=O)N2CCOCC2)c1)C1CCC1	.	-	.	-	-
SMILES	VACV mCherry inh	HCV inhibitor	Vaccinia Venus	HCMV antiviral	FMDV inh
COCCn1c(=N)c(C(=O)NCCc2ccccc2)cc2c(=O)n3cccc(C)c3nc21	-	-	-	-69	-
COc1ccccc1C(=O)N1c2ccccc2Sc2ccccc21	?	?	-	-72.7	-
CCc1nc2ccc(C(=O)N3CCN(C)CC3)cn2c1N(CCC(C)C)CCN(C)C	-	.	-	-72	-
Cc1ccc(C(=O)Nc2cc3cc(Cl)ccc3oc2=O)cc1	-	.	-	-	-
Cc1ccccc1-n1c(SCC(=O)NC(N)=O)nc2sc(-c3ccccc3)cc2c1=O	?	?	-	-71.2	-
N#CC(C(=O)C1CCCCC1)c1nc2ccccc2[nH]1 (configuration not stated)	-	10µM	-	-99	.
Cc1ccc(-c2noc(-c3ccc(NC4CCCC4)c([N+](=O)[O-])c3)n2)cc1	-	.	-	-	-
O=C(Nc1ccccc1)Nc1nnc(CSCc2ccccc2Cl)s1	?	-	?	?	-
COc1cc(NC(=O)Cc2c(C(=O)O)c(C)cn2C)cc(OC)c1	-	.	-	-	-
O=C(Cn1ncc2c([nH]c3ccccc32)c1=O)N1CCCCC1	.	-	.	-	-
COc1ccc(C)cc1NC(=O)CSc1nnc(COc2ccccc2)n1Cc1ccco1	.	-	.	-	-
CCNc1ccccc(C(=O)/C=C/c2ccc3c(c2)OCO3)c1=O	.	-	-	-	?
